According to PubChem BioAssay (NCI):
“And” between values parts separate entries of the source, which are not always exact repeats. Equal entries are not always repeated. About 83,000 compounds went through this panel and 20% of them were active in at least one assay; those are over-represented in the sample as a whole.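 Single-concentration screen, 48 h exposure, 96-well plates. Endpoint: percent growth. Below 10 = active.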 Values without a mark were called inactive. The source made the active and inactive calls.

Each molecule was assayed on EKVX NSCLC (assay: NCI-60 one-dose screen, 48 h (100 = growth as untreated, 0 = no growth, -100 = all killed)). Conditions: 10 µM unless noted.

Question: COc1c(B(O)O)cc(F)cc1-c1nc2c(F)cc3[nH]ncc3c2c2c1CCCC2 was tested. Which growth did it give?
Answer: 13.5%

Question: For C/C(=N\Nc1ccc(C(=O)O)cc1)c1cnn(-c2cc(=O)[nH]c3ccc(C)cc23)c1C, which growth is on record?
Answer: 93%

Question: Which growth does the source give for O=C1Nc2cc(-c3ccc(NS(=O)(=O)c4ccc([N+](=O)[O-])cc4)cc3)ccc2/C1=C/c1ccc[nH]1 here?
Answer: 3.18% (active)

Question: COc1ccc(NC(=O)CSc2nnc(-c3ccc(-c4nc5ccc(Cl)cc5[nH]4)cc3)o2)cc1 was tested. Which growth did it give?
Answer: 23.3%

Question: Which growth does the source give for COc1ccc2[nH]c(O)c(N=Nc3nc(-c4ccc(C#N)cc4)cs3)c2c1 here?
Answer: 63.9%

Question: Which growth does the source give for COc1ccc(-c2nc3ccc(-c4nnc(SCC(=O)Nc5ccc(/C(C)=N\O)cc5)o4)cc3[nH]2)cc1 here?
Answer: 95.3%

Question: CCCCCCCCCCCCCCCCCC(=O)Nc1ccc(OC)cc1 was tested. Which growth did it give?
Answer: 94.7%

Question: How did the growth turn out when CCN1C(=O)N(CC)C2NNC(Sc3c(C(=O)O)c4ccccc4n(CCC(C)C)c3=O)=NC21 (stereo unspecified) was run?
Answer: 20.8%

Question: How did the growth turn out when COc1ccc(/C=C/c2nc3ccccc3n3c(-c4cccc([N+](=O)[O-])c4)nnc23)cc1 was run?
Answer: -52% (active)

Question: COc1ccc(NC(=O)N/N=C/c2c[nH]c3ccccc23)cc1 was tested. Which growth did it give?
Answer: 43.1%

Question: Which growth does the source give for CCC(=O)c1cc(C(=O)OC)c2ccc3c4ccccc4ccc3n12 here?
Answer: 83.6%

Question: For Cc1oc(-c2ccccc2)nc1CN[C@@H]1C[C@@H]2C[C@H]([C@H]1C)C2(C)C, which growth is on record?
Answer: 42.4%

Each molecule was assayed on SN12C renal in the same assay as above. Conditions: 10 µM unless noted.

Question: Which growth does the source give for C=CC(=O)N1CCN(c2ccc3nc4c(nc3c2C(F)(F)F)C(=O)c2ncccc2C4=O)CC1 here?
Answer: -44% (active)

Question: With O=C(N/N=C/c1ccc(-c2cccc([N+](=O)[O-])c2)s1)c1[nH]c2ccc(Br)cc2c1-c1ccccc1 as the molecule, how does the growth read?
Answer: 91.4%

Question: How did the growth turn out when CCCCNc1ccc2c3c(cccc13)C(=O)N(NCC(O)COc1ccc3c(C)cc(=O)oc3c1)C2=O (stereo unspecified) was run?
Answer: 94.5%

Question: With CC(=O)Nc1cccc(-n2c(COc3ccc(Br)cc3)nc3ccccc32)c1 as the molecule, how does the growth read?
Answer: 104% and 110%

Question: For CC(=O)c1c2c(c3ccc4c5ccccc5ccc4n13)C(=O)c1ccccc1C2=O, which growth is on record?
Answer: 89.9%

Question: For CC1=NN(C2=NC(=O)C(CC(=O)Nc3ccccc3C(F)(F)F)S2)C(c2ccc(N(C)C)cc2)C1 (stereo unspecified), which growth is on record?
Answer: 46.5%

Question: Cc1ccc(C2CC(c3ccc(NC(=O)Nc4ccccc4)cc3)=NN2c2ccc(S(C)(=O)=O)cc2)cc1 (stereo unspecified) was tested. Which growth did it give?
Answer: -94% (active)

Question: How did the growth turn out when O=C(CSc1nc2sc3c(c2c(=O)n1-c1ccc(Cl)cc1)CCCC3)N/N=C/C=C/c1ccccc1 was run?
Answer: 15.4%

Question: How did the growth turn out when O=C(COc1ccc(/C=C2/C(=O)Nc3ccc(Cl)cc32)cc1)Nc1ccc(Br)cc1 was run?
Answer: -80.6% (active)

Question: For CC(C)(C)OC(=O)N1CCC2(CC1)Oc1ccccc1[C@H]1CC(c3ccc(Br)cc3)=NN12, which growth is on record?
Answer: 71.2%

Question: How did the growth turn out when N#Cc1c(-c2ccc(F)cc2)nc(SCc2ccc(F)cc2)nc1N1CCNCC1 was run?
Answer: -58.6% (active)

Question: How did the growth turn out when Cc1ccc(/C=C/C(=O)c2ccc(S(=O)(=O)NCCNc3nc(N(C)C)nc(N4CCOCC4)n3)cc2)cc1 was run?
Answer: 86.4%

Question: For ClC(Cn1ncc2c(Nc3cccc(Br)c3)nc(SCCN3CCOCC3)nc21)c1ccc(Br)cc1 (stereo unspecified), which growth is on record?
Answer: 26.2%

Question: For COc1ccc(N=Nc2c(N)nn3c(N)c(C#N)c(-c4ccccc4)nc23)cc1, which growth is on record?
Answer: 40.8%

Question: Cc1cccc(-c2ccccc2Oc2ccc3nnc(Cl)n3n2)c1 was tested. Which growth did it give?
Answer: 101%

Question: Which growth does the source give for CCN1CCN(Cc2ccc(C(=O)Nc3cccc(Nc4ccc5c(OC)cccc5n4)c3)cc2C(F)(F)F)CC1 here?
Answer: -90.5% (active)

Question: Which growth does the source give for N#CCc1nnc(NC(=O)c2ccc(-n3c(=O)[nH]c4ccccc4c3=O)cc2)s1 here?
Answer: 95.4%

Question: Which growth does the source give for COc1cc(NC(=O)CSc2nnc(-c3ccc(-c4nc5ccc(Cl)cc5[nH]4)cc3)o2)cc(OC)c1OC here?
Answer: 46.6%

Question: With c1n[nH]cc1-c1nc2ccc3cn[nH]c3c2c2c1CCCC2 as the molecule, how does the growth read?
Answer: 74.3%

Question: How did the growth turn out when Cc1ccccc1NC(=O)c1cccc(NC(=O)CCl)c1 was run?
Answer: 15.4%

Question: COc1ccc(-c2cc(-c3cc(OC)c(OC)c(OC)c3)[nH]c(=O)c2C#N)cc1 was tested. Which growth did it give?
Answer: 8.1% (active)

Question: For O=C(CSc1nc2c(c(=O)[nH]1)CCCC2)Nc1ccccc1C(=O)O, which growth is on record?
Answer: 93.3%

Question: For N/C(=N\c1nc2ccccc2s1)NC(=O)Nc1ccccc1[N+](=O)[O-], which growth is on record?
Answer: 5.63% (active)

Question: Which growth does the source give for FC(F)(F)c1cc2c(Cl)ncnc2n1CCN1CCOCC1 here?
Answer: 75.6%
